# According to the supplement of paper PMC4466140:
# What was measured:
# Assay in all cases: SPOT peptide array binding signal intensity (averaged, normalized) (arbitrary units (background-subtracted, floor 0; scale differs between SH3 domains)); higher = stronger binding of the SH3 domain to the peptide
# AgAbp1 = target: AgAbp1
# Procedure, shortened: (§1)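 SH3 domains from four yeast species were expressed as GST fusions in E. coli BL21(DE3) and purified on glutathione Sepharose. Each was incubated at 10 μg/ml overnight at 4°C in TBS-based blocking buffer on cellulose membranes bearing synthetic 15-mer peptides, in which serines replaced cysteines. Bound protein was detected with anti-GST antibody, an HRP anti-mouse secondary and luminol, then imaged and quantified with Genespotter. The binding signal is the normalized, background-subtracted spot intensity averaged over replicates, in arbitrary units that are not the same from one domain to another.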
# AgBbc1 = target: AgBbc1
# Procedure, shortened: as §1
# AgBem1-D1 = target: AgBem1-D1
# Procedure, shortened: as §1
# AgBzz1-D1 = target: AgBzz1-D1
# Procedure, shortened: as §1
# AgBzz1-D2 = target: AgBzz1-D2
# Procedure, shortened: as §1
# AgCyk3 = target: AgCyk3
# Procedure, shortened: as §1
# AgFus1 = target: AgFus1
# Procedure, shortened: as §1
# AgHof1 = target: AgHof1
# Procedure, shortened: as §1
# AgHse1 = target: AgHse1
# Procedure, shortened: as §1
# AgLsb1 = target: AgLsb1
# Procedure, shortened: as §1
# AgLsb4 = target: AgLsb4
# Procedure, shortened: as §1
# AgMyo5 = target: AgMyo5
# Procedure, shortened: as §1
# AgNbp2 = target: AgNbp2
# Procedure, shortened: as §1
# AgRvs167 = target: AgRvs167
# Procedure, shortened: as §1
# AgSho1 = target: AgSho1
# Procedure, shortened: as §1
# AgSla1-D1-D2 = target: AgSla1-D1-D2
# Procedure, shortened: as §1
# AgSla1-D3 = target: AgSla1-D3
# Procedure, shortened: as §1
# CaAbp1-D1 = target: CaAbp1-D1
# Procedure, shortened: as §1
# CaAbp1-D2 = target: CaAbp1-D2
# Procedure, shortened: as §1
# CaBbc1 = target: CaBbc1
# Procedure, shortened: as §1
# CaBem1-D1 = target: CaBem1-D1
# Procedure, shortened: as §1
# CaBzz1-D1 = target: CaBzz1-D1
# Procedure, shortened: as §1
# CaBzz1-D2 = target: CaBzz1-D2
# Procedure, shortened: as §1
# CaCyk3 = target: CaCyk3
# Procedure, shortened: as §1
# CaFus1 = target: CaFus1
# Procedure, shortened: as §1
# CaHof1 = target: CaHof1
# Procedure, shortened: as §1
# CaHse1 = target: CaHse1
# Procedure, shortened: as §1
# CaLsb1 = target: CaLsb1
# Procedure, shortened: as §1
# CaLsb4 = target: CaLsb4
# Procedure, shortened: as §1
# CaMyo5 = target: CaMyo5
# Procedure, shortened: as §1
# CaNbp2 = target: CaNbp2
# Procedure, shortened: as §1
# CaRvs167 = target: CaRvs167
# Procedure, shortened: as §1
# CaRvs167-3 = target: CaRvs167-3
# Procedure, shortened: as §1
# CaSho1 = target: CaSho1
# Procedure, shortened: as §1
# CaSla1-D1-D2 = target: CaSla1-D1-D2
# Procedure, shortened: as §1
# CaSla1-D3 = target: CaSla1-D3
# Procedure, shortened: as §1
# ScAbp1 = target: ScAbp1
# Procedure, shortened: as §1
# ScBbc1 = target: ScBbc1
# Procedure, shortened: as §1
# ScBem1-D1 = target: ScBem1-D1
# Procedure, shortened: as §1
# ScBzz1-D1 = target: ScBzz1-D1
# Procedure, shortened: as §1
# ScBzz1-D2 = target: ScBzz1-D2
# Procedure, shortened: as §1
# ScCyk3 = target: ScCyk3
# Procedure, shortened: as §1
# ScFus1 = target: ScFus1
# Procedure, shortened: as §1
# ScHof1 = target: ScHof1
# Procedure, shortened: as §1
# ScHse1 = target: ScHse1
# Procedure, shortened: as §1
# ScLsb1 = target: ScLsb1
# Procedure, shortened: as §1
# ScLsb2 = target: ScLsb2
# Procedure, shortened: as §1
# ScLsb3 = target: ScLsb3
# Procedure, shortened: as §1
# ScLsb4 = target: ScLsb4
# Procedure, shortened: as §1
# ScMyo3 = target: ScMyo3
# Procedure, shortened: as §1
# ScMyo5 = target: ScMyo5
# Procedure, shortened: as §1
# ScNbp2 = target: ScNbp2
# Procedure, shortened: as §1
# ScPex13 = target: ScPex13
# Procedure, shortened: as §1
# ScRvs167 = target: ScRvs167
# Procedure, shortened: as §1
# ScSho1 = target: ScSho1
# Procedure, shortened: as §1
# ScSla1-D1-D2 = target: ScSla1-D1-D2
# Procedure, shortened: as §1
# ScSla1-D3 = target: ScSla1-D3
# Procedure, shortened: as §1
# SpAbp1-D1 = target: SpAbp1-D1
# Procedure, shortened: as §1
# SpBbc1 = target: SpBbc1
# Procedure, shortened: as §1
# SpBzz1-D1 = target: SpBzz1-D1
# Procedure, shortened: as §1
binder,measurement,setting,value
KDKKTKPTPPPKPSH,SPOT peptide array binding signal intensity,AgAbp1,494
same,SPOT peptide array binding signal intensity,AgBbc1,26.8
same,SPOT peptide array binding signal intensity,AgBem1-D1,60.5
same,SPOT peptide array binding signal intensity,AgBzz1-D1,42
same,SPOT peptide array binding signal intensity,AgBzz1-D2,48
same,SPOT peptide array binding signal intensity,AgCyk3,≤ 0
same,SPOT peptide array binding signal intensity,AgFus1,≤ 0
same,SPOT peptide array binding signal intensity,AgHof1,19.5
same,SPOT peptide array binding signal intensity,AgHse1,29
same,SPOT peptide array binding signal intensity,AgLsb1,≤ 0
same,SPOT peptide array binding signal intensity,AgLsb4,≤ 0
same,SPOT peptide array binding signal intensity,AgMyo5,≤ 0
same,SPOT peptide array binding signal intensity,AgNbp2,≤ 0
same,SPOT peptide array binding signal intensity,AgRvs167,1.5
same,SPOT peptide array binding signal intensity,AgSho1,34.5
same,SPOT peptide array binding signal intensity,AgSla1-D1-D2,7
same,SPOT peptide array binding signal intensity,AgSla1-D3,4
same,SPOT peptide array binding signal intensity,CaAbp1-D1,275
same,SPOT peptide array binding signal intensity,CaAbp1-D2,226
same,SPOT peptide array binding signal intensity,CaBbc1,132
same,SPOT peptide array binding signal intensity,CaBem1-D1,0.5
same,SPOT peptide array binding signal intensity,CaBzz1-D1,1220
same,SPOT peptide array binding signal intensity,CaBzz1-D2,715
same,SPOT peptide array binding signal intensity,CaCyk3,≤ 0
same,SPOT peptide array binding signal intensity,CaFus1,≤ 0
same,SPOT peptide array binding signal intensity,CaHof1,1.5
same,SPOT peptide array binding signal intensity,CaHse1,2
same,SPOT peptide array binding signal intensity,CaLsb1,1
same,SPOT peptide array binding signal intensity,CaLsb4,≤ 0
same,SPOT peptide array binding signal intensity,CaMyo5,2.25
same,SPOT peptide array binding signal intensity,CaNbp2,0.5
same,SPOT peptide array binding signal intensity,CaRvs167,1.5
same,SPOT peptide array binding signal intensity,CaRvs167-3,4.5
same,SPOT peptide array binding signal intensity,CaSho1,6
same,SPOT peptide array binding signal intensity,CaSla1-D1-D2,10
same,SPOT peptide array binding signal intensity,CaSla1-D3,2
same,SPOT peptide array binding signal intensity,ScAbp1,735
same,SPOT peptide array binding signal intensity,ScBbc1,≤ 0
same,SPOT peptide array binding signal intensity,ScBem1-D1,9
same,SPOT peptide array binding signal intensity,ScBzz1-D1,≤ 0
same,SPOT peptide array binding signal intensity,ScBzz1-D2,79
same,SPOT peptide array binding signal intensity,ScCyk3,1
same,SPOT peptide array binding signal intensity,ScFus1,31
same,SPOT peptide array binding signal intensity,ScHof1,1.75
same,SPOT peptide array binding signal intensity,ScHse1,38
same,SPOT peptide array binding signal intensity,ScLsb1,≤ 0
same,SPOT peptide array binding signal intensity,ScLsb2,≤ 0
same,SPOT peptide array binding signal intensity,ScLsb3,328
same,SPOT peptide array binding signal intensity,ScLsb4,≤ 0
same,SPOT peptide array binding signal intensity,ScMyo3,≤ 0
same,SPOT peptide array binding signal intensity,ScMyo5,≤ 0
same,SPOT peptide array binding signal intensity,ScNbp2,17
same,SPOT peptide array binding signal intensity,ScPex13,≤ 0
same,SPOT peptide array binding signal intensity,ScRvs167,1.17
same,SPOT peptide array binding signal intensity,ScSho1,334
same,SPOT peptide array binding signal intensity,ScSla1-D1-D2,9
same,SPOT peptide array binding signal intensity,ScSla1-D3,5
same,SPOT peptide array binding signal intensity,SpAbp1-D1,148
same,SPOT peptide array binding signal intensity,SpBbc1,3.75
same,SPOT peptide array binding signal intensity,SpBzz1-D1,26.5
